Bioassay records from PubChem BioAssay.
D3 ag: qHTS of D3 Dopamine Receptor Agonist: qHTS; 0.58% of 410,000 active; max activation, %; D3R DiscoveRx beta-arrestin cells, luminescence, 90 min; in the data active = max activation above about 30%; also: 0% is about no effect
Target sequence (P35462 whole entry, looked up): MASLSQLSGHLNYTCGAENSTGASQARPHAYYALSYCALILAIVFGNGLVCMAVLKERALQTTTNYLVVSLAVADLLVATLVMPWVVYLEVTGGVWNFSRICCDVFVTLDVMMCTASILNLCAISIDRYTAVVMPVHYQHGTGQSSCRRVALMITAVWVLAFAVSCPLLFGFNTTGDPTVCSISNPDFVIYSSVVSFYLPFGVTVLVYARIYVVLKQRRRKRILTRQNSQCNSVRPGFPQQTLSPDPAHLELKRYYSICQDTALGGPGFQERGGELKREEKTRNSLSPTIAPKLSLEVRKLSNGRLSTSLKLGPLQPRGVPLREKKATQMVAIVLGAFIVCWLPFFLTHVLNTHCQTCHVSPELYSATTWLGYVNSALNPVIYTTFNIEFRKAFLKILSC
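Cells at 1500/well, incubated overnight, then treated with pinned compounds (dopamine as control) for 90 min at 37 degrees C. DiscoveRx reagent added for 30 - 60 minutes at room temperature; luminescence read.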
D3 antag: qHTS of D3 Dopamine Receptor Antagonist: qHTS; D(3) dopamine receptor (Homo sapiens), P35462; D3R cells, DiscoveRx beta-arrestin luminescence, antagonist mode; hits give low values; max response, negative = inhibition, %; 2.5% of 360,000 active; AID 652054, 2013; in the data active = max response below about -50%; inconclusive = no clear call, values can overlap the other calls; also: % is scaled to controls: 0 for no effect and ±100 for the full control effect
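Cells expressing the human receptor were seeded at 1500 cells/well, incubated overnight at 37 degrees C in 5% CO2, then exposed to library compounds with dopamine controls for 90 minutes at 37 degrees C before luminescent detection.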
D1 antagonist: Antagonist of Human D 1 Dopamine Receptor: qHTS. D(1A) dopamine receptor (Homo sapiens), P21728. HEK293 TREx D1 cells, calcium flux, dopamine EC80; hits give low values. activity change, negative = inhibition, % at 10 µM. 3.2% of 360,000 active. AID 504652, 2011; in the data active = activity change below about -30%; also: % is scaled to controls: 0 for no effect and ±100 for the full control effect
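Inducible Hek293 Trex D1 cells (tetracycline, overnight, 30 C). Calcium dye 30–90 min RT. Antagonist mode: EC80 dopamine added after 180 s compound read.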
D1 agonist: Allosteric Agonists of the Human D1 Dopamine Receptor: qHTS; 1% of 360,000 active; activation, % at 2 µM; HEK293 T-REx D1 cells, calcium flux, agonist mode; AID 504660, 2011; D(1A) dopamine receptor (Homo sapiens), P21728; in the data active = activation above about 30%; also: 0% is about no effect
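Tetracycline-induced HEK293 TREx D1 cells, force-coupled to calcium signalling, were dye-loaded with a no-wash calcium kit. Compound was pin-added after a 10 s baseline. Fluorescence was read kinetically at 1 cycle/s for 180 s, with calcium rises flagged as agonism.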
D1 PAM: Potentiators of Human D1 Dopamine Receptor: qHTS; HEK293 TREx D1 cells, calcium flux, dopamine EC20 potentiation; 0.036% of 360,000 active; D(1A) dopamine receptor (Homo sapiens), P21728; potentiation, % at 10 µM; in the data active = potentiation above about 30%; also: 0% is about no effect
Starred values were filed as active, the others as inactive. Compounds with a hit are over-represented: about 6.1% of the library has one in this group of screens.

`O=C(Nc1ccc(Cl)c(S(=O)(=O)N2CCCCC2)c1)c1ccncc1` gave D3 ag 5.8, D3 antag 0.0, D1 antagonist -11.0, D1 agonist 7.6 and D1 PAM -2.7.
COc1ccc(-c2c(C)nn3c(C(F)(F)F)cc(C)nc23)cc1OC was read as D3 ag -1.8, D1 antagonist -56.4*, D1 agonist 2.2 and D1 PAM 1.2.
Screening CCOC(=O)/C(C)=C1\NC(C)(C)Cc2ccccc21 returned D3 ag 0.5, D3 antag -1.0, D1 antagonist -1.9, D1 agonist 2.6 and D1 PAM 0.5.
`CN(C)C=Nc1ccc([N+](=O)[O-])c2ccccc12` gave D3 ag 0.0 and D3 antag -14.2.
Screening CCOC(=O)[C@]12CCC=C1N(Cc1ccco1)C(=O)[C@H](CC(=O)NCc1cccc3ccccc13)C2 returned D3 ag 5.1 and D3 antag 9.0.
`CC(=O)Oc1ccc(/C=C2/SC(=S)N(Cc3ccccc3)C2=O)cc1` gave D3 ag -10.2, D3 antag -16.5, D1 antagonist 1.2, D1 agonist 4.7 and D1 PAM -3.5.
Screening O=S(=O)(c1cc(Cl)ccc1Cl)N1CCN(c2ccccn2)CC1 returned D3 ag 1.4, D3 antag 2.3, D1 antagonist -3.3, D1 agonist 3.1 and D1 PAM -2.6.
For Cc1[nH]nc(SCC(=O)N2CCC(C)CC2)c1[N+](=O)[O-] the results were D3 ag -2.3, D3 antag -50.8*, D1 antagonist -4.1, D1 agonist 6.9 and D1 PAM -1.9.
For COc1cc(C(=O)NNC(=S)NC(=O)c2ccc(F)cc2)cc(OC)c1OC the results were D3 ag 13.0, D3 antag -24.2, D1 antagonist -4.3, D1 agonist 44.3* and D1 PAM -2.9.
CCOC(=O)c1ccc(-c2ccc(/C=C(\C#N)c3nc4ccc(C)cc4[nH]3)o2)cc1 was read as D3 ag -9.8, D1 antagonist 8.0, D1 agonist 269.6* and D1 PAM 0.7.
`COc1cc(C(=O)NC(=S)Nc2ccc3c(c2)OCO3)cc(OC)c1OC` gave D3 ag -9.5, D3 antag -17.8, D1 antagonist -35.1*, D1 agonist 0.1 and D1 PAM -4.7.
O=C(O)CC(CN1C(=O)c2ccccc2C1=O)c1ccccc1 (centres undefined) was read as D3 ag 12.6 and D3 antag 1.4.
Screening O=C(CNC(=O)c1cccs1)N/N=C/c1c(F)cccc1Cl returned D3 ag -19.1, D3 antag -51.3*, D1 antagonist 12.7, D1 agonist 1.9 and D1 PAM 7.2.
`CC(=O)C(N=Nc1ccccc1)(Sc1nnc(-c2ccccc2)n1-c1ccccc1)C(C)=O` gave D3 ag -19.4, D3 antag -13.8, D1 antagonist -31.9*, D1 agonist 8.4 and D1 PAM 1.2.
For COc1ccc(NC(=O)c2cc(C3CCCCN3C(=O)c3ccc(Cl)cc3)on2)c(C)c1 (centres undefined) the results were D3 ag -4.7 and D3 antag 0.0.
For COc1ccccc1C(C)Nc1ccc(S(=O)(=O)N2CCN(C)CC2)cc1[N+](=O)[O-] (centres undefined) the results were D3 ag 1.2, D3 antag -4.2, D1 antagonist -65.2*, D1 agonist 0.5 and D1 PAM -7.7.
`O=C(NCC(c1ccco1)N1CCCC1)c1ccc(Cl)cc1` (centres undefined) gave D3 ag -2.0, D3 antag -66.7*, D1 antagonist 3.5, D1 agonist 2.3 and D1 PAM 0.1.
For CCOc1ccc(NS(=O)(=O)c2ccc3[nH]cc(C(=O)NCc4ccco4)c(=O)c3c2)cc1 the results were D3 ag 5.7, D1 antagonist -47.8*, D1 agonist 0.3 and D1 PAM 1.7.
Screening Cc1ccccc1OCC(O)Cn1c2ccccc2c2ccccc21 (centres undefined) returned D3 ag 45.6*, D3 antag 43.6, D1 antagonist -2.3, D1 agonist 3.6 and D1 PAM -4.8.
`CCCNC(=O)C1(C)CCCN(Cc2ccc3ccccc3c2)C1` (centres undefined) gave D3 ag 4.6 and D3 antag 0.9.
O=CN1CCN(C(C(=O)NC2CCCCC2)c2ccc(Cl)cc2)CC1 (centres undefined) was read as D3 ag 7.6 and D3 antag 0.0.
Screening Nc1nc(N)c(N=Nc2ccc(S(N)(=O)=O)cc2)c(=O)[nH]1 returned D3 ag -6.1, D3 antag -54.8*, D1 antagonist 8.9, D1 agonist 2.6 and D1 PAM 4.3.
For O=C(COC(=O)c1ccccc1OCC(=O)Nc1ccc(Br)cc1)Nc1ccccc1 the results were D3 ag -3.7, D3 antag -51.5*, D1 antagonist 0.0, D1 agonist 2.0 and D1 PAM 3.3.
Cc1sc2nc(-c3cccnc3)[nH]c(=O)c2c1-c1ccccc1 was read as D3 ag 13.3, D3 antag 4.2, D1 antagonist -48.7*, D1 agonist 3.2 and D1 PAM -15.2.
For COC(=O)C1=C(C(=O)c2ccccc2)C(c2cccs2)n2nnnc2N1 (centres undefined) the results were D3 ag 0.3, D3 antag -59.6*, D1 antagonist -14.1, D1 agonist 1.0 and D1 PAM -2.2.
Screening CCN1CCN(C(=O)c2ccccc2N(Cc2ccccc2)S(=O)(=O)c2ccc(C)cc2)CC1 returned D3 ag -2.5, D3 antag -52.4*, D1 antagonist 16.2, D1 agonist 7.8 and D1 PAM 3.9.
`COc1cc(CNC(C)(C)CO)cc(Br)c1OCc1ccc(Cl)cc1` gave D3 ag 3.3, D3 antag -11.4, D1 antagonist -6.4, D1 agonist 33.8* and D1 PAM -6.5.
For COc1ccccc1N1CCN(C(=O)Nc2cccc(Cl)c2)CC1 the results were D3 ag -14.9, D3 antag -13.9, D1 antagonist 7.1, D1 agonist 8.2 and D1 PAM -3.4.
For O=S(=O)(Nc1cccc(S(=O)(=O)N2CCCCCC2)c1)c1ccccc1 the results were D3 ag 32.8*, D3 antag 2.8, D1 antagonist -7.4, D1 agonist 10.2 and D1 PAM -2.1.
